Results published in the supplement of paper PMC11732987, “Enantioselective OTUD7B fragment discovery through chemoproteomics screening and high-throughput optimisation” (Communications Chemistry, 2025).

Legend:
Assay in all cases: log2 ratio of Biotin-Ahx-Ub-VS probe labelling (fragment/DMSO); higher = less target engagement (more negative = stronger competition), active = hit call of the paper (q ≤ 0.05, log2 ratio ≤ -1)
Settings in all cases: compound concentration: 200 uM; treatment time: 3 h
USP19 = biological target: T1, USP19 (UniProt O94966)
T1 sequence (whole entry): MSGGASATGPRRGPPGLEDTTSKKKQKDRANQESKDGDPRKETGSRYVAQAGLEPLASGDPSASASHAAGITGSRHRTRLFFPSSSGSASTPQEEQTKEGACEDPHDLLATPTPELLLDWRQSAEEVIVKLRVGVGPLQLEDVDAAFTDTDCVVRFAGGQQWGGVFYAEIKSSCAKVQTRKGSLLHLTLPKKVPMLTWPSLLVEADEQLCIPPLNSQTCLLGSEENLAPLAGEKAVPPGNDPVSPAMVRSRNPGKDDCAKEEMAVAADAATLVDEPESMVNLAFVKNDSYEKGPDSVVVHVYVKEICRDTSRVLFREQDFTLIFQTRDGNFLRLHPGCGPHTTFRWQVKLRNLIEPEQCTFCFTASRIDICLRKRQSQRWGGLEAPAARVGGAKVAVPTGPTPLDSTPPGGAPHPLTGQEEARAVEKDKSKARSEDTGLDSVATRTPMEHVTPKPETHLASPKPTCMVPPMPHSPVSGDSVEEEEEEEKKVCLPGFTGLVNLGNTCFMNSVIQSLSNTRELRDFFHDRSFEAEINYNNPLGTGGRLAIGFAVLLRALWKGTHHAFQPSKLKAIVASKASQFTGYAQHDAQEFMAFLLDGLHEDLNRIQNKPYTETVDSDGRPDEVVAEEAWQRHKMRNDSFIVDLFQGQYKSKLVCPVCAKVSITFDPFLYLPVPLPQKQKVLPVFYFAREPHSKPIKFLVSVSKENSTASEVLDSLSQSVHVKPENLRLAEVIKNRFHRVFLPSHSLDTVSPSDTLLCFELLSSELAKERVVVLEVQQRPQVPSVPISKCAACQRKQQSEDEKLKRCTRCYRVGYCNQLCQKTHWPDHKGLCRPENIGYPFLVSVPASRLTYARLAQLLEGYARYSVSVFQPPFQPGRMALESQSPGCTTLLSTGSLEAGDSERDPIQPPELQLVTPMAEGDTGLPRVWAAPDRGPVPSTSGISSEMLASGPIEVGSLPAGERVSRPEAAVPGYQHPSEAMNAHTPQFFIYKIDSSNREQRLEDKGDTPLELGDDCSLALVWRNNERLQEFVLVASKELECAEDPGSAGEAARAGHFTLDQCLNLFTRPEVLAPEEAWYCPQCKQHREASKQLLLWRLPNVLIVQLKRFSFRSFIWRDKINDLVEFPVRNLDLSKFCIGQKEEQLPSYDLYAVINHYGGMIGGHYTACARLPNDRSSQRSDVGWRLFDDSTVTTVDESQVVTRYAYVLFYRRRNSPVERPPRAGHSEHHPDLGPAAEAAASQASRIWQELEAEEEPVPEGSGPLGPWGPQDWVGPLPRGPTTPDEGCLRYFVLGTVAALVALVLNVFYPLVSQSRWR
How it was run: (§1)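 Labelled DUBs from HEK293T lysate were NeutrAvidin-enriched, digested with LysC and trypsin, and run by diaPASEF LC-MS/MS. Before that, each 495 µg sample in Tris/CHAPS/IGEPAL buffer with protease inhibitors was treated in triplicate with fragment at 200 µM or vehicle for 3 h, then with Biotin-Ahx-Ub-VS at 0.5 µM final for 1 h. Values are average log2 ratios of fragment over vehicle by unpaired t-test, based on global-median-normalised Spectronaut label-free quantities from proteins with ≥2 unique peptides.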

USP22 = biological target: T2, USP22 (UniProt Q9UPT9)
T2 sequence (whole entry): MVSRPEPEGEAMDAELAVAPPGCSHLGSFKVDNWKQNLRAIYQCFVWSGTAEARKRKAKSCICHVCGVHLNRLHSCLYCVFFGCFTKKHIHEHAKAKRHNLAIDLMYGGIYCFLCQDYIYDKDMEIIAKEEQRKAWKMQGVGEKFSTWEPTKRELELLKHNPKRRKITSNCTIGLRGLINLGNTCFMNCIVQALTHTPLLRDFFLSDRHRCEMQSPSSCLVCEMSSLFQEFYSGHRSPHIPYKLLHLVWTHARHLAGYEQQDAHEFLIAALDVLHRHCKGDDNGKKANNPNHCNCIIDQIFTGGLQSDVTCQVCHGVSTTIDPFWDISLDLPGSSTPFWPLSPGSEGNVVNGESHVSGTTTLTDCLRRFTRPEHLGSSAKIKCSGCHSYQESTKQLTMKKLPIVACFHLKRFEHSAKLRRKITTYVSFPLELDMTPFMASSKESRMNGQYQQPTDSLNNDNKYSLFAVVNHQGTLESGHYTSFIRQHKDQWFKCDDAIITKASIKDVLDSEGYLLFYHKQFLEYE
How it was run: as §1

USP24 = USP24 (UniProt Q9UPU5)
How it was run: as §1

USP25 = biological target: T3, USP25 (UniProt Q9UHP3)
T3 sequence (whole entry): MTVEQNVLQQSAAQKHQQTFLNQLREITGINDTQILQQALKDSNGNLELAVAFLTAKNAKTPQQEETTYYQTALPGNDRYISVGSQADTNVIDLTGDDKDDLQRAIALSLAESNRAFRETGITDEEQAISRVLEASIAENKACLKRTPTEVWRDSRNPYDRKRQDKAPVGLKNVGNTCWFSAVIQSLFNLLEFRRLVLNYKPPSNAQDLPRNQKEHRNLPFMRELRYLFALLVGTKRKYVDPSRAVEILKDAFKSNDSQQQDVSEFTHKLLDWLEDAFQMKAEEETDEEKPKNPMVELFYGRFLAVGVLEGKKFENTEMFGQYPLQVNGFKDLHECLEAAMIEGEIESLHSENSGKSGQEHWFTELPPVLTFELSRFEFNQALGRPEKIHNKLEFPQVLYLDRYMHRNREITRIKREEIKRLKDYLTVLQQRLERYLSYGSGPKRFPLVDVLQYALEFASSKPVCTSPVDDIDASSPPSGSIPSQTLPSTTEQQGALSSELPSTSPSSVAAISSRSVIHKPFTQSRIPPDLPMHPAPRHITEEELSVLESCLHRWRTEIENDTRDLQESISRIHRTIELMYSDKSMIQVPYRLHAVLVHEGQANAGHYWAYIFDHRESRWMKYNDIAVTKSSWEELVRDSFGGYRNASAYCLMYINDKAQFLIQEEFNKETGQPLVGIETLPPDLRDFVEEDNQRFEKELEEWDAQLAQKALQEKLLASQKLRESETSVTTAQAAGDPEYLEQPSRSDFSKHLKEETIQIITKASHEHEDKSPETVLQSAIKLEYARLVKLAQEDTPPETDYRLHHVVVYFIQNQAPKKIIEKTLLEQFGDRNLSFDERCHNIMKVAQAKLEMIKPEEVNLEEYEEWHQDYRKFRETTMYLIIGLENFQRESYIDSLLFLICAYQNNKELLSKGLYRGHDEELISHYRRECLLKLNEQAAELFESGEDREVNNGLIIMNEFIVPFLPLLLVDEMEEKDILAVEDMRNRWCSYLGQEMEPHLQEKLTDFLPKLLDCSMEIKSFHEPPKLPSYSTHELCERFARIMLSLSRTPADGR
How it was run: as §1

USP28 = biological target: T4, USP28 (UniProt Q96RU2)
T4 sequence (whole entry): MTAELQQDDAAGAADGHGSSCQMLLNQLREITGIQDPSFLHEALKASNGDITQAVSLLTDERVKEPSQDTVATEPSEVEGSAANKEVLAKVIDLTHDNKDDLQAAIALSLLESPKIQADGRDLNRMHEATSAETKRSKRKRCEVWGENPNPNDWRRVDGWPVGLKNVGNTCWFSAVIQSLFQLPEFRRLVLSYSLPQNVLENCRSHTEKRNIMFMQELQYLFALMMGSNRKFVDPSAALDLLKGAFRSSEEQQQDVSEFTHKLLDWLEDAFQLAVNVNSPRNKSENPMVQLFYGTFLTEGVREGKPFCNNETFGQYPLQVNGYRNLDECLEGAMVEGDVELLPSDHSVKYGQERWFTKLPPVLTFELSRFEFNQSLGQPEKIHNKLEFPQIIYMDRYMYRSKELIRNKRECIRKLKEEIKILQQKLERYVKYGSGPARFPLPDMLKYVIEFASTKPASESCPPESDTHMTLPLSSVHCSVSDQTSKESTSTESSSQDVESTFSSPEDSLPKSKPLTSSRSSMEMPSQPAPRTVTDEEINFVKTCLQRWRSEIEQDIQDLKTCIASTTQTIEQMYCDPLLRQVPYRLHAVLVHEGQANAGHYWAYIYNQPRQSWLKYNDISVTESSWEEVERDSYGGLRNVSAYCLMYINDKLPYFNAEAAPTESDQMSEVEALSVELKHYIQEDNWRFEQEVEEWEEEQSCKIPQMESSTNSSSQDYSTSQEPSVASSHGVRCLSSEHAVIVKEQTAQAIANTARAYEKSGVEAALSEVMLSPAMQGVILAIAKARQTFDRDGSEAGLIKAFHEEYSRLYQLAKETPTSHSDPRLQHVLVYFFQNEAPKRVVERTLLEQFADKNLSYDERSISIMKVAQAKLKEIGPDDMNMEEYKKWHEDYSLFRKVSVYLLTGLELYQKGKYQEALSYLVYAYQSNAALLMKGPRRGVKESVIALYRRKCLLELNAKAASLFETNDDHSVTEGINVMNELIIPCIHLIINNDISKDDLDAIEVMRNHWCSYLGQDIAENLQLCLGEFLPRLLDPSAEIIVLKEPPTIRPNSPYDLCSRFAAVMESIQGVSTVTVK
How it was run: as §1

Measured: log2 ratio of Biotin-Ahx-Ub-VS probe labelling

Chain of USP24 (Q9UPU5 whole entry): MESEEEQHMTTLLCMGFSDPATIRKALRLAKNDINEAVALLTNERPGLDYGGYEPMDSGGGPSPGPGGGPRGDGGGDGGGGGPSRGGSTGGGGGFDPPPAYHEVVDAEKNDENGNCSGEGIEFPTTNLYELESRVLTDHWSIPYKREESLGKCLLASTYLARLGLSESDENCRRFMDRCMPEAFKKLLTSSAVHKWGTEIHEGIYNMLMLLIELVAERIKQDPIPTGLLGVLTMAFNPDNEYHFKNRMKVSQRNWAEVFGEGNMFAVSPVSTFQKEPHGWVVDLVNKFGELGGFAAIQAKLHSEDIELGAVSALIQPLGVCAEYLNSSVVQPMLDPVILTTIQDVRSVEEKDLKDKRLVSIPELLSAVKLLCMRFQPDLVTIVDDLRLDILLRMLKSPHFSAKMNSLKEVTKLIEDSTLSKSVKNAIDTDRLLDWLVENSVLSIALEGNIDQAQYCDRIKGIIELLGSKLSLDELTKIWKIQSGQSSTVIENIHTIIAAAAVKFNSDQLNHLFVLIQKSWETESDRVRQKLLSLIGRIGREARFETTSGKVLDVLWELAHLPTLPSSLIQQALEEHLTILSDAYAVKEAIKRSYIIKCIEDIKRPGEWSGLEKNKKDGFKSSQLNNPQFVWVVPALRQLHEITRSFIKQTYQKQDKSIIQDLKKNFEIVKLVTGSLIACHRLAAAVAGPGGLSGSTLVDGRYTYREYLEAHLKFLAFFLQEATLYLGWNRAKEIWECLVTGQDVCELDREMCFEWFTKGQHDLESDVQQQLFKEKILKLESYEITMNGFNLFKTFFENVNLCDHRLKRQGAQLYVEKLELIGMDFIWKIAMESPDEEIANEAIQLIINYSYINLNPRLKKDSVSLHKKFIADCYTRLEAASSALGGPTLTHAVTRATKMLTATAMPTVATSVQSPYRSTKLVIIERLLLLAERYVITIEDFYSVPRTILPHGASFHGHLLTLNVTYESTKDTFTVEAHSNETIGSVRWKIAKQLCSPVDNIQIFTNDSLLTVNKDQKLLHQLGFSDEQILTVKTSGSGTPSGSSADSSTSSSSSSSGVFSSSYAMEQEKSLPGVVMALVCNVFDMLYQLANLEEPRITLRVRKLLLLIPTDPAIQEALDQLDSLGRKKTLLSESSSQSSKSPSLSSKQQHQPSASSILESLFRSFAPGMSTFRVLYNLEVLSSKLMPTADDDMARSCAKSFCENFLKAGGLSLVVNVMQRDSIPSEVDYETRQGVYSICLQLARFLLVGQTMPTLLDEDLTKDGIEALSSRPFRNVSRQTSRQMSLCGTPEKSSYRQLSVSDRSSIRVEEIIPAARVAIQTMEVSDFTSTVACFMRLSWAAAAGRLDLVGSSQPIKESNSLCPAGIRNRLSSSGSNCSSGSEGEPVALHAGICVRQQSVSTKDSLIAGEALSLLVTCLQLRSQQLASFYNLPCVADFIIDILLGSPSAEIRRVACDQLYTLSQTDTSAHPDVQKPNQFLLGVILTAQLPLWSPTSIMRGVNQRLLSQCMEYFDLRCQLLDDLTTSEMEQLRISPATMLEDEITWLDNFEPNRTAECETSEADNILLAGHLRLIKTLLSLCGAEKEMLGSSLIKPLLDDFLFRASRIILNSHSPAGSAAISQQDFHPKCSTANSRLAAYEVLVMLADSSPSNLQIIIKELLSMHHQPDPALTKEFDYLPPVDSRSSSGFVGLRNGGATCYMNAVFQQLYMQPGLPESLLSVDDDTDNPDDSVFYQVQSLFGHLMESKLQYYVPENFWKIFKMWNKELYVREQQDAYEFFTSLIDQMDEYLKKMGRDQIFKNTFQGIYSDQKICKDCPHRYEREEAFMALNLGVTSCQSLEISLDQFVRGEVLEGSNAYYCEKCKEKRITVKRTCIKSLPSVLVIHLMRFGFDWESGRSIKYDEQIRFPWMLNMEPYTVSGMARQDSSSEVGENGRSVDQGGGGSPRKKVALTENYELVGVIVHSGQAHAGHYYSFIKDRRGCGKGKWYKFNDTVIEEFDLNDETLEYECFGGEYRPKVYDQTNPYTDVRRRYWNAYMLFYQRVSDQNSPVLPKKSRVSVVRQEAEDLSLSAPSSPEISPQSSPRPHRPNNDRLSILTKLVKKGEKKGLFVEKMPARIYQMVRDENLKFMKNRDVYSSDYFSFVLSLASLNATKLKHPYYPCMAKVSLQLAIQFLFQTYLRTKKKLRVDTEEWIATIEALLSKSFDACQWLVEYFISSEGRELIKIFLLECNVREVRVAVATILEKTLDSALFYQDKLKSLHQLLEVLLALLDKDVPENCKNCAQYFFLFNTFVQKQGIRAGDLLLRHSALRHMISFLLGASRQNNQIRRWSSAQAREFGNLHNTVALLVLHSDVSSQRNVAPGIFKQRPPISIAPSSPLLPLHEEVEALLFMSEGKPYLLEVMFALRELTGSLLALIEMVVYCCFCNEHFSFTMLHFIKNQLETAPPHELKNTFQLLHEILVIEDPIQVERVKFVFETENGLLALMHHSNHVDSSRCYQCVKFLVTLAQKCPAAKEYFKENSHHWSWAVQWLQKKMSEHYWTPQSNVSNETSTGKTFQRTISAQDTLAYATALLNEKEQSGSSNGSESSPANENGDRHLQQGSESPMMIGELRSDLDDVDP

CC(NC(=O)CCl)c1cc2n(n1)CCCC2.Cl (stereo not given)
inactive: USP19 -0.153 | USP22 0.0191 | USP24 -0.262 | USP25 -0.378 | USP28 -0.582
